Data: PubChem BioAssay (NCI)
The panel holds about 79,000 compounds, 15% with a hit somewhere; the sample as a whole holds those more often. Rule as the data show it: active = growth inhibition above about 70%; inactive = the rest.

Experiments:
[1] = NCI Yeast Anticancer Drug Screen. Data for the rad50 strain (AID 155);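 also: 0% = growth of vehicle-only cultures of the same strain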; conditions: S. cerevisiae rad50 strain growth inhibition; at 50.0 µM; stronger effect = higher value
Outline: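 Cells are treated with compound, grown, and their growth is then scored against vehicle-only cultures of the same repair-deficient yeast strain.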

[2] = NCI Yeast Anticancer Drug Screen. Data for the mec2-1 strain (AID 157); conditions: S. cerevisiae mec2-1 strain, at 50.0 µM, stronger effect = higher value
Outline: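 Mutant yeast (mec2-1) grown with compound; growth inhibition relative to vehicle control reported.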

[3] = NCI Yeast Anticancer Drug Screen. Data for the mlh1 rad18 strain (AID 175); conditions: S. cerevisiae mlh1 rad18 strain growth inhibition; at 50.0 µM; stronger effect = higher value
Outline: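 Genetically defined yeast (DNA repair-deficient) exposed to compounds; growth inhibition determined relative to vehicle.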

[4] = NCI Yeast Anticancer Drug Screen. Data for the cln2 rad14 strain (AID 165);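 also: 0% = growth equal to vehicle treated cultures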; conditions: S. cerevisiae cln2 rad14 strain, at 50.0 µM, stronger effect = higher value
Outline: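 Readout is yeast growth inhibition versus vehicle-treated controls, using a strain with cln2 and rad14 alterations exposed to compound.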

[5] = NCI Yeast Anticancer Drug Screen. Data for the bub3 strain (AID 167); conditions: S. cerevisiae bub3 mutant strain, at 50.0 µM, stronger effect = higher value
Outline: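 Part of a panel of yeast mutants defective in DNA damage repair or cell cycle regulation. Each strain is grown with compound, and inhibition is calculated relative to solvent-treated cultures.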

Measured: growth inhibition

CC(=O)C1=CCC2C3CC(C)=C4CC(O)CCC4(C)C3CCC12C (stereo unspecified)
inactive: [1] 24.9% | [2] -1.15% | [3] -2.95%

CCN(CC#N)c1ccc(Nc2cc(Cl)ccc2Cl)cc1
inactive: [1] 8.75% | [2] -22.1% | [3] 0.3%

N#[N+]c1ccc2c(S(=O)(=O)O)cccc2c1O
inactive: [1] -17.9% | [2] -16.2% | [3] -25.7%

CC1=CC(=O)c2ccc(C)cc2C1=O
inactive: [1] -8.9% | [2] -24.4% | [4] -18.9% | [5] -0.4% | [3] 5.85%

C[C@]12CC[C@@H]3c4ccc(OS(N)(=O)=O)cc4CC[C@H]3[C@@H]1CCC2=O
inactive: [1] 2.35% | [2] 8.15% | [4] 8.35% | [5] 5.6% | [3] 15.8%

CC(C)Cc1ccc(C(C)C(=O)O)cc1 (stereo unspecified)
inactive: [1] 0.5% | [2] 9.7% | [5] -26.1% | [3] 3.25%

CC(=O)c1ccc(NC(=O)/C(CC(=O)/C=C/c2ccccc2)=N/NC(N)=S)cc1
inactive: [1] 37.1% | [2] -32.4% | [4] 16.3% | [5] 35.1% | [3] 9.65%

C=C1C(=O)O[C@@H]2C[C@@]3(C)CC(=O)C=C(C)[C@@H]3C[C@H]12
inactive: [1] 12.6% | [2] -7.15% | [4] 24.7% | [5] 15.8% | [3] -16.4%

CN(C)/C=C/C(=O)c1ccccc1[N+](=O)[O-]
inactive: [1] 16.7% | [2] -11.4% | [3] 12.2%
